FBA Mtb inh = inhibitors of M. tuberculosis fructose-bisphosphate aldolase | P9WQA3 | purified M. tuberculosis FBA, fluorescence read-out | inhibition, % at 1 µM | 360,000 tested, 2.3% active; in the data active = inhibition above about 27%;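 note: 0% = vehicle and 100% = reference inhibitor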
Target sequence (P9WQA3 whole entry, looked up): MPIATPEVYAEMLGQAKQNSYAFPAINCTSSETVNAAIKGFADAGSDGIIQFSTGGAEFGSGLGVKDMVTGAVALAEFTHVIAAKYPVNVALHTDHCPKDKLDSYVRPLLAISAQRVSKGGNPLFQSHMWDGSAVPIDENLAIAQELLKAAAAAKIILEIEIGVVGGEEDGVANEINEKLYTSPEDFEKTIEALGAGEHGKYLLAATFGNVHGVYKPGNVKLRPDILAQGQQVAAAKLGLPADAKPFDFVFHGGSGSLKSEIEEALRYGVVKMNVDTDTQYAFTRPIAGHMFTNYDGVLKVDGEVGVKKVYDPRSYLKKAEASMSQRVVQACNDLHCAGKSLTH
Rv3671c inh = inhibits the M. tuberculosis serine protease Rv3671c | P9WHR9 | inhibition, % at 5.96 µM | 320,000 tested, 0.048% active | AID 2606; in the data active = inhibition above about 38%;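 note: extracellular domain of Rv3671c used as enzyme; 0% = enzyme with DMSO and 100% = no enzyme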
BioA inh = blocks M. tuberculosis BioA enzyme activity | purified M. tuberculosis BioA enzyme, plate reader | inhibition, % at 9.99 µM | 360,000 tested, 0.096% active | AID 602481; in the data active = inhibition above about 40%
GDH-TPI counter = counter-screen for M. tuberculosis FBA inhibitors: GDH-TPI coupled enzymes | GDH-TPI coupled enzyme counterscreen, NADH absorbance | inhibition, % at 4.8 µM | 360,000 tested, 1.2% active | AID 588335; in the data active = inhibition above about 30%;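 note: 0% = DMSO wells and 100% = wells lacking the enzyme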
FadD28 FP inh = blocks FadD28 binding to the bisubstrate probe. fluorescence polarization. inhibition, % at 12.5 µM. 360,000 tested, 0.22% active; in the data active = inhibition above about 8.5%, passing the limit was not always enough
Starred values were filed as active, the others as inactive; . = not tested or not shown; + = active, no number. A selection: hits, their analogues and other compounds. The true share with any hit is near 3%.

SMILES	FBA Mtb inh	Rv3671c inh	BioA inh	GDH-TPI counter	FadD28 FP inh
C[C@H](CO)N1C[C@H](C)[C@H](CN(C)C(=O)C2CCOCC2)Oc2ncc(-c3cccc(C#N)c3)cc2C1=O	.	.	2	.	.
CCCN1CCN(C(=O)C2CCN(S(=O)(=O)c3c(C)noc3/C=C/c3ccc(C)cc3)CC2)CC1	-2	-1	3	32*	-1
Cc1ccc(Nc2nc(-c3cccnc3)cs2)cc1Cl	-4	2	11	9	-4
COc1ccc(C(=O)CC(c2ccccc2)S(=O)(=O)c2ccc(C)cc2)cc1 (stereo unspecified)	.	-3	.	.	.
CC(C)NC(=O)N(C)C[C@@H]1Oc2ccc(NC(=O)NC3CCCCC3)cc2C(=O)N([C@@H](C)CO)C[C@@H]1C	.	.	0	.	.
CC(Sc1nc(-c2ccco2)nc2c1c(=O)n(C)c(=O)n2C)C(=O)O (stereo unspecified)	-2	-5	0	32*	-2
COc1ccc(-c2coc3c(C(=O)NCc4ccco4)cccc23)c(C)c1	-1	.	1	0	-18
COc1ccc(C2CC(=O)Oc3cc(C)cc(C)c32)cc1 (stereo unspecified)	2	.	1	-1	-2
Cc1ccc(-n2[nH]c(C)c(C=Nc3ccc4[nH]c(=O)[nH]c4c3)c2=O)cc1	-2	4	.	22	-2
Cc1nc2c(C)cccc2c2c1CCN2c1ccccc1F	113*	5	.	10	-3
Nc1nonc1-n1nnc(C(=O)N/N=C/c2ccc(O)cc2)c1COc1ccc(F)cc1	-2	-6	-2	32*	-4
CC1CC(=O)C2=C(C1)Nc1nc3ccccc3n1C2c1cccnc1 (stereo unspecified)	165*	-7	.	14	0
Cc1ccc2nc3c(cc(C(=O)NCC4CCCO4)c(=N)n3C3CCCC3)c(=O)n2c1 (stereo unspecified)	+	-1	3	6	-1
CCC(CC)C(=O)N1N=C(c2ccc(NS(C)(=O)=O)cc2)CC1c1ccccc1 (stereo unspecified)	+	0	.	23	-2
COc1ccc(/C=C(\NC(=O)c2ccc(OC)cc2)C(=O)Nc2ccccc2C(=O)O)cc1	-5	-3	.	31*	-1
CC(=O)N1[C@H](CO)[C@H](c2ccccc2)[C@H]1CNC(=O)CN1CCOCC1	.	.	-2	.	.
COc1ccc2c(c1)/C(=C\c1cccc(/C=C3/C(=O)Nc4ccc(OC)cc43)n1)C(=O)N2	-1	.	.	33*	-1
COc1ccc(C(=O)c2oc3ccccc3c2NC(C)=O)cc1	0	-19	1	33*	2
N#Cc1nc(Cc2cccc3ccccc23)oc1NCCN1CCOCC1	6	-2	-7	29	1
N#Cc1c(-c2ccco2)cc(-c2ccccn2)nc1N	194*	-7	-1	15	-1
COc1ccc(/C=C/C(=O)NC(=S)Nc2ccc(C(=O)O)cc2)cc1	-1	-11	5	50*	-3
COC(=O)c1[nH]c2c(c1C(=O)OC)CCc1ccccc1-2	121*	-3	3	30	-3
COc1ccc(Cl)cc1Nc1cc(C)nc2ccccc12	0	0	1	3	-2
Cc1nnc(SCC(=O)N(C)CC(=O)Nc2ccccc2Cl)s1	-2	-4	2	3	-3
Cc1noc(C)c1NC(=O)N(C)C[C@@H]1Oc2ccc(NC(=O)Nc3ccc(C(F)(F)F)cc3)cc2CC(=O)N([C@H](C)CO)C[C@@H]1C	.	.	-5	.	.
SMILES	FBA Mtb inh	Rv3671c inh	BioA inh	GDH-TPI counter	FadD28 FP inh
CCCCn1c(O)c(/C=N/N2CCOCC2)c(=O)[nH]c1=S	3	-1	-1	37*	0
C[C@H]1CN([C@@H](C)CO)C(=O)c2cc(NC(=O)c3ccncc3)ccc2O[C@H]1CN(C)S(=O)(=O)c1ccc(Cl)cc1	.	.	-2	.	.
Cc1noc(C)c1S(=O)(=O)Nc1ccc2c(c1)C(=O)N([C@@H](C)CO)C[C@@H](C)[C@H](CN(C)C(=O)c1ccccc1)OCCCC[C@H](C)O2	.	.	0	.	.
O=[N+]([O-])c1ccc(N2CCSCC2)cc1	-12	-1	.	71*	0
C[C@@H](NC(=O)C[C@H]1CC[C@@H](NS(=O)(=O)c2cccc(F)c2)[C@H](CO)O1)c1ccccc1	.	.	0	.	.
C[C@@H]1CN([C@@H](C)CO)C(=O)c2cccc(NC(=O)C3CC3)c2O[C@H]1CN(C)C(=O)Nc1ccc2c(c1)OCO2	.	.	-4	.	.
COc1ccc(/C=C/C(=O)Nc2nnc(C(C)C)s2)cc1OC	6	-6	-1	34*	0
O=C(N/N=C/c1cccc(O)c1)c1ccccc1O	-2	3	.	16	0
Cc1cc(Nc2ccccc2Cl)c2ccccc2n1	0	10	1	37*	-2
O=c1c2cc(N3CCOCC3)ccc2[nH]c(=S)n1CCCN1CCCC1	5	-6	1	27	0
Cc1cc(OCC(=O)Nc2ccc(S(=O)(=O)N3CCN(C)CC3)cc2)ccc1Cl	141*	-2	3	1	-2
O=c1c(O[C@@H]2O[C@H](CO)[C@@H](O)[C@H](O)[C@H]2O)c(-c2ccc(O)cc2)oc2cc(O)cc(O)c12	4	3	-3	37*	-1
CN(C)/C=C1\N=C(c2ccccc2)OC1=O	-3	-1	0	35*	0
CN(C)C(=O)c1c(-c2ccccc2)oc2ccc(O)cc12	18	-2	0	7	-3
COc1ccc(C2=NS(=O)(=O)N(C)C(C(=O)N3CCC(C)CC3)=C2)cc1	0	7	-1	31*	0
COc1ccc(/C=N/Nc2cc(N(C)C)nc(N(C)C)n2)cc1	2	-15	.	24	-1
Cc1c(Cc2ccccc2)c(=O)oc2cc(OCC(=O)N3CCC(C(N)=O)CC3)ccc12	124*	-1	-1	16	-2
Cc1ccn(C(=O)c2cc3cc(Cl)ccc3oc2=O)n1	3	-2	-1	9	-5
COCCCn1c(N)c(-c2nc3ccccc3n2C)c2nc3ccccc3nc21	2	-5	-2	15	-4
COCC#Cc1ccc2c(c1)O[C@H](CN(C)S(=O)(=O)c1ccc(F)cc1)[C@@H](C)CN([C@@H](C)CO)S2(=O)=O	.	.	-1	.	.
O=C(NC(=S)NNC(=O)c1cc2ccccc2cc1O)c1ccco1	-6	22	.	20	2
C[C@@H]1CN([C@H](C)CO)C(=O)c2cc(NC(=O)c3ccncc3)ccc2O[C@@H](C)CCCCO[C@H]1CN(C)S(=O)(=O)c1ccc(Cl)cc1	.	.	0	.	.
O=C(O)CCCN1C(=O)/C(=C/C=C/c2ccco2)SC1=S	-6	10	.	-5	19*
O=C(N/N=C/c1ccc(Br)s1)c1ccco1	-3	3	.	66*	-3
CNC(=S)N/N=C/c1ccc(OCC(=O)Nc2c(C)cc(C)cc2C)c(OC)c1	5	-6	.	25	0
Cc1noc(C)c1NC(=O)N(C)C[C@@H]1OCCCC[C@H](C)Oc2ccc(NC(=O)Nc3ccc4c(c3)OCO4)cc2C(=O)N([C@H](C)CO)C[C@@H]1C	.	.	2	.	.
C[C@@H]1CN([C@H](C)CO)C(=O)c2cc(NC(=O)Nc3ccc(C(F)(F)F)cc3)ccc2O[C@H]1CN(C)S(=O)(=O)c1cccs1	2	-234	0	5	21*
Cc1cc(N)n(-c2ccc(Oc3ccccc3)c(S(=O)(=O)O)c2)n1	2	.	.	-2	14*
CN(C)CC(=O)N1CCCCN2[C@H](CO)[C@H](c3ccc(-c4cccc(C(=O)N(C)C)c4)cc3)[C@@H]2C1	.	.	1	.	.
O=[N+]([O-])c1ccc(N=Nc2ccc(O)cc2O)cc1	0	3	0	-1	-3

Screening results: PubChem, several laboratories
